# Screening data deposited in PubChem BioAssay by Sanford-Burnham Center for Chemical Genomics.
# SENP8 block-1 = inhibitors of human SENP8 protease. inhibition, % at 20 µM. recombinant SENP8, Nedd8 substrate fluorescence. AID 602440. 360,000 tested, 0.64% active; in the data active means inhibition mostly above about 40%, no sharp cut-off; inactive means mostly below about 27%
# Target sequence (Q96LD8 whole entry, looked up): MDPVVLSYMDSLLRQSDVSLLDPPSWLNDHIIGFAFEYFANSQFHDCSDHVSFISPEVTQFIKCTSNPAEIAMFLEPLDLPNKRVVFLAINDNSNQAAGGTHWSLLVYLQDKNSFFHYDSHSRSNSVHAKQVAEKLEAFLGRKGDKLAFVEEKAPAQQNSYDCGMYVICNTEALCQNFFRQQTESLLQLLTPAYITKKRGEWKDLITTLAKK
# SENP6 inh = inhibitors of human SENP6 protease; inhibition, % at 10 µM; Recombinant SENP6 catalytic domain, aminoluciferin luminescence; 330,000 tested, 1.8% active;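 active means inhibition above about 50% at the single tested dose, limit read from the data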;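 further: plate controls were DMSO wells with enzyme for no effect and DMSO wells lacking enzyme for full effect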
# TRAIL sens C8 = sensitizes caspase-8 expressing cells to TRAIL. inhibition (viability loss, TRAIL sensitization), % at 10 µM. NB7+C8 cells + TRAIL, ATPlite viability luminescence. 360,000 tested, 1% active;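 active means compounds causing at least 50% loss of cell viability in the single-dose screen, relative to plate controls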
# PPC-1+TRAIL kill = kills PPC-1 cancer cells in the presence of TRAIL; PPC-1 cells + TRAIL, ATPLite viability luminescence; cell killing (% activity), % at 4 µM or 5 µM; 220,000 tested, 0.41% active;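 active means cell killing above 50% in the first pass at 4 µM, then a duplicate retest at 5 µM averaging 50% or more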;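 further: plate controls were cells with TRAIL plus DMSO for no effect and medium-only wells lacking cells for full effect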
# SENP7 block = blocks the human protease SENP7; inhibition, % at 5 µM; 330,000 tested, 1.5% active; recombinant SENP7, Z-RLRGG-aminoluciferin luminescence, 40 min; AID 434973; Q9BQF6;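 active means inhibition above about 50% at the single test dose, limit read from the data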;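 further: plate controls were DMSO with enzyme for no effect and no enzyme buffer wells for full effect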
# SENP8 block-2 = SENP8 protease inhibition. Q96LD8. purified SENP8, Z-RLRGG-aminoluciferin cleavage, luminescence. inhibition, % at 10 µM. 330,000 tested, 1.2% active. AID 2540; in the data active means inhibition above about 50%
# PPC-1 tox = PPC-1 cell cytotoxicity; shares compounds with PPC-1+TRAIL kill; 1,200 tested, 50% active; PPC-1 viability, ATPlite luminescence, overnight; cytotoxicity, % at 5 µM;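 active means reconfirmed compounds whose average cytotoxicity reaches 50% or more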;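 further: 0% = DMSO-treated cells and 100% = wells holding medium but no cells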
# SENP8 confirm = human SENP8 inhibition, confirmed | shares compounds with SENP7 block | Recombinant SENP8, Z-RLRGG-aminoluciferin luminescence, 60 min | inhibition, % at 12.5 µM | AID 488912 | 6,200 tested, 40% active;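 active means mean inhibition across replicates above about 50%, limit read from the data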
# SENP6 confirm = confirmation of human SENP6 protease inhibitors; 6,200 tested, 58% active; inhibition, % at 12.5 µM; recombinant SENP6, Z-RLRGG-aminoluciferin luminescence; shares compounds with SENP7 block
# SENP7 confirm = confirmation of human SENP7 protease inhibitors; shares compounds with SENP7 block; recombinant SENP7, Z-RLRGG-aminoluciferin luminescence, 40 min; inhibition, % at 12.5 µM; 6,200 tested, 69% active
# Casp3 select = caspase-3 inhibition (SENP selectivity assay); shares compounds with SENP7 block; purified caspase-3, Z-DEVD-aminoluciferin luminescence, 60 min; inhibition, % at 12.5 µM; 6,200 tested, 60% active;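 active means mean inhibition above about 50%, limit read from the data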;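 further: plate controls were enzyme with DMSO for no effect and wells without caspase-3 for full effect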
# Target sequence (P42574 28-227 limits assumed): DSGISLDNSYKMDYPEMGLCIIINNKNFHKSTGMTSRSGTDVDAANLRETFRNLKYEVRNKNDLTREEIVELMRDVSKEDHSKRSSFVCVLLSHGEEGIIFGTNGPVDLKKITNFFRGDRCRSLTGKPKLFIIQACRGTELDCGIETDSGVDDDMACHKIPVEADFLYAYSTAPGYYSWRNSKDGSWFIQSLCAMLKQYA
# Luc interf = interferes with luciferase luminescence in SENP counter-screen | inhibition, % at 12.5 µM | 6,200 tested, 39% active | shares compounds with SENP7 block | Pre-incubated SENP8/Z-RLRGG-aminoluciferin, luciferase luminescence interference;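 active means mean inhibition above about 50% when retested at one dose, limit read from the data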;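 further: plate controls were DMSO wells with completed reaction for no effect and substrate without enzyme for full effect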
# Numbers without * were called inactive; . = not tested or not shown. Most compounds without a hit are left out; they make up all but 3% or so of the library.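 How the source made its calls, unless noted: active means mean inhibition above about 50% in the one-dose retest (limit read from the data); inactive means the rest.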
SMILES,SENP8 block-1,SENP6 inh,TRAIL sens C8,PPC-1+TRAIL kill,SENP7 block,SENP8 block-2,PPC-1 tox,SENP8 confirm,SENP6 confirm,SENP7 confirm,Casp3 select,Luc interf
Cc1ccc(/C=N/Nc2ccc3ccccc3n2)o1,-457.4,78.7*,65.2*,51.5*,88.3*,85.0*,57.7*,92.8*,92.8*,100.0*,91.7*,85.1*
Cn1c(/C=C/c2ccccc2)nc2ccccc21,-409.2,98.7*,82.8*,80.5*,98.9*,96.6*,81.7*,98.8*,99.9*,103.0*,98.6*,98.2*
CCC(=O)N1CCc2cc(S(=O)(=O)N3CCc4ccccc43)ccc21,27.5,-11.6,11.5,-2.5,2.3,8.2,-2.9,.,.,.,.,.
Nc1nc2ccccc2n1C(=O)c1ccccc1,6.9,95.8*,76.6*,61.6*,95.6*,86.4*,61.6*,69.6*,93.2*,100.5*,96.2*,41.1
CC(C)CNS(=O)(=O)c1cc(C(=O)OCC(=O)c2ccc3c(c2)OCCO3)c(Cl)cc1Cl,11.4,-17.5,-5.2,19.1,-1.7,2.9,.,.,.,.,.,.
CC(=Nc1ccc(C)cc1C)c1sc2ccccc2c1O,-25.0,78.3*,65.1*,31.6,65.8*,65.0*,27.2,71.0*,80.0*,91.0*,59.9*,17.3
O=C(Nc1ccc2c(c1)OCCO2)c1ccc2nccnc2c1,15.9,53.3*,67.7*,49.6,2.1,38.6,48.9,50.5*,47.6,81.9*,80.3*,59.5*
Cc1cccc(NCc2ccccc2O)c1C,29.4,-4.2,-1.9,11.7,2.7,-7.4,.,.,.,.,.,.
Cc1ccc2nc(-c3sc4nc(C)ccc4c3N)[nH]c2c1,-253.3,56.0*,54.0*,31.6,6.8,24.2,23.7,49.5,42.8,29.6,12.1,24.2
COc1ccc(-c2noc(-c3ccc(Br)o3)n2)cc1,-13.1,31.1,5.3,-7.3,36.3,-0.3,.,.,.,.,.,.
COc1cccc(C(=O)CN(C(=O)c2ccc(Cl)c(Cl)c2)N2C(=O)C3CCCCC3C2=O)c1 (stereo unspecified),6.1,-13.9,-4.6,7.5,-1.8,2.2,-7.0,.,.,.,.,.
Cc1ccc2nc(-c3cccc(N)c3)oc2c1,-260.7,95.3*,74.3*,75.8*,97.7*,95.5*,74.8*,32.8,97.0*,102.1*,95.3*,94.1*
COc1ccc2nc(-c3cccc(N)c3)[nH]c2c1,-488.8,77.2*,52.4*,51.9*,82.1*,58.5*,52.5*,69.8*,70.7*,93.6*,87.7*,67.1*
Cc1ccc2nc(NC(=O)c3ccco3)sc2c1,-151.4,92.3*,78.2*,70.2*,95.7*,93.2*,64.2*,4.8,94.5*,100.6*,91.9*,58.3*
O=c1c(-c2ccc3c(c2)OCCO3)coc2cc(O)cc(O)c12,32.5,67.2*,32.2,33.8,58.2*,50.2*,35.9,76.4*,72.8*,89.1*,58.1*,70.2*
COc1ccc(C(=O)OC2C(OC)OCC(O)C2O)cc1 (stereo unspecified),7.6,.,3.4,.,.,.,.,.,.,.,.,.
COc1ccc(-c2ncncc2-c2csc(C)n2)c(O)c1OC,26.8,-12.4,-8.9,-7.6,-11.0,-4.0,.,.,.,.,.,.
Cc1ccc(-c2nc(-c3ccccc3)no2)c(Cl)c1,-2.8,98.3*,87.1*,80.6*,100.1*,97.0*,76.6*,95.8*,98.7*,102.2*,96.8*,82.6*
Cc1cccc(/C=N/Nc2ccc3ccccc3n2)c1,-406.8,91.9*,84.8*,71.3*,5.2,96.1*,72.1*,-5.6,100.7*,104.0*,98.2*,75.2*
COc1ccc(C(=O)NNC(=O)c2ccccn2)cc1,7.6,98.6*,89.0*,85.6*,100.2*,97.3*,81.3*,98.3*,98.9*,101.9*,97.7*,97.5*
O=[N+]([O-])c1cccc(CSc2nc3ccccc3[nH]2)c1,21.1,-17.5,-2.5,23.6,-5.1,-13.9,.,.,.,.,.,.
Nc1nc2ccccc2n1C(=O)c1ccc(F)cc1,6.0,93.0*,81.2*,50.5*,94.1*,77.8*,49.7,60.0*,82.6*,96.8*,92.1*,38.3
Cc1ccc(C)c(Cn2nnc3c(=O)[nH]c(C4CCCN(S(=O)(=O)Cc5ccccc5)C4)nc32)c1 (stereo unspecified),1.2,-6.9,-4.9,.,-2.2,-0.7,.,.,.,.,.,.
CC1CCN(C(=O)COC(=O)Cn2cnc3ccccc32)CC1,-18.3,0.8,-0.6,.,-3.6,-0.4,.,.,.,.,.,.
Cc1cccc(NS(=O)(=O)c2ccc(Br)s2)n1,-16.5,-0.6,2.6,14.8,-3.2,-4.5,6.1,.,.,.,.,.
SMILES,SENP8 block-1,SENP6 inh,TRAIL sens C8,PPC-1+TRAIL kill,SENP7 block,SENP8 block-2,PPC-1 tox,SENP8 confirm,SENP6 confirm,SENP7 confirm,Casp3 select,Luc interf
O=C(/C=C/c1ccc2c(c1)S(=O)(=O)N(Cc1ccccc1)[C@H]2CC(=O)N1CCOCC1)N1CCOCC1,-6.3,-26.9,-4.5,.,-10.9,-12.8,.,.,.,.,.,.
Cc1ccc2c(c1)N(CC(=O)NCC(C)c1ccccc1)C(=O)c1cccnc1O2 (stereo unspecified),-8.5,-1.3,1.5,.,-2.3,-12.4,.,.,.,.,.,.
O=C1c2ccccc2C(=O)C1c1ccc2ccccc2n1,18.7,80.7*,83.6*,83.7*,99.5*,81.0*,80.3*,9.7,33.6,42.1,29.5,19.7
COc1ccccc1Nc1nnc(SCC2CCCCO2)s1 (stereo unspecified),11.7,91.4*,70.5*,65.0*,90.0*,87.9*,64.9*,91.3*,91.3*,99.9*,93.6*,90.8*
O=C(Nc1c[nH]c(=O)[nH]c1=O)c1cccc([N+](=O)[O-])c1,22.3,-36.3,-23.1,.,-7.3,-4.9,.,.,.,.,.,.
CC(=C/c1ccccc1)/C=N/NC(=O)c1ccccn1,-36.4,69.4*,85.5*,81.5*,80.8*,60.9*,81.2*,72.5*,71.4*,92.1*,85.4*,73.3*
CCOC(=O)c1ccc(Nc2cc(C)nc(-c3ccccc3)n2)cc1,-172.1,-5.5,26.2,.,1.7,-13.4,.,.,.,.,.,.
